# The entries come from a sample that favours the strongest signals as a whole.
# B1: AFL (Aspergillus fumigatus), Q4WW81 (protein)
# chain: STPGAQQVLFRTGIAAVNLTNHLRVYFQDVYGSIRESLYEGSWANGTEKNVIGNAKLGSPVAATSKELKHIRVYTLTEGNTLQEFAYDSGTGWYNGGLGGAKFQVAPYSRIAAVFLAGTDALQLRIYAQKPDNTIQEYMWNGDGWKEGTNLGGALPGTGIGATSFRYTDYNGPSIRIWFQTDDLKLVQRAYDPHKGWYPDLVTIFDRAPPRTAIAATSFGAGNSSIYMRIYFVNSDNTIWQVCWDHGKGYHDKGTITPVIQGSEVAIISWGSFANNGPDLRLYFQNGTYISAVSEWVWNRAHGSQLGRSALPPA
# What was measured:
# Assay in all cases: glycan array binding signal (z-score within array); higher = stronger binding
# Conditions in all cases: glycan notation: IUPAC condensed, linker removed
# [1] = molecular target: Fuc(a1-2)Gal(b1-3)GlcNAc(b1-2)Man(a1-3)[Fuc(a1-2)Gal(b1-3)GlcNAc(b1-2)Man(a1-6)]Man(b1-4)GlcNAc(b1-4)GlcNAc
# How it was run: (§1)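 The binding signal is a Z-score computed within each array and averaged over linkers. Arrays of the same protein sequence at different concentrations or buffers were also averaged together. Data originate from 3228 arrays in the Consortium for Functional Glycomics database, kept only where the protein sequence was available.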
# Fuc(a1-2)Gal(b1-4)Glc6S = molecular target: Fuc(a1-2)Gal(b1-4)Glc6S
# How it was run: as §1
# Fuc(a1-2)Gal(b1-4)GlcNAc = molecular target: Fuc(a1-2)Gal(b1-4)GlcNAc
# How it was run: as §1
# [2] = molecular target: Fuc(a1-2)Gal(b1-4)GlcNAc6S
# How it was run: as §1
# [3] = molecular target: Fuc(a1-2)Gal(b1-4)[Fuc(a1-3)]GlcNAc
# How it was run: as §1
# [4] = molecular target: Fuc(a1-2)Gal(b1-4)[Fuc(a1-3)]GlcNAc(b1-3)Gal(b1-4)[Fuc(a1-3)]GlcNAc
# How it was run: as §1
# [5] = molecular target: Fuc(a1-2)Gal(b1-4)[Fuc(a1-3)]GlcNAc(b1-3)Gal(b1-4)[Fuc(a1-3)]GlcNAc(b1-3)Gal(b1-4)[Fuc(a1-3)]GlcNAc
# How it was run: as §1
# Fuc(a1-2)Gal6S(b1-4)Glc = molecular target: Fuc(a1-2)Gal6S(b1-4)Glc
# How it was run: as §1
# [6] = molecular target: Fuc(a1-2)[Gal(a1-3)]Gal(b1-4)Glc
# How it was run: as §1
# [7] = molecular target: Fuc(a1-2)[GalNAc(a1-3)]Gal
# How it was run: as §1
# [8] = molecular target: Fuc(a1-2)[GalNAc(a1-3)]Gal(b1-3)GlcNAc(b1-2)Man(a1-3)[Fuc(a1-2)[GalNAc(a1-3)]Gal(b1-3)GlcNAc(b1-2)Man(a1-6)]Man(b1-4)GlcNAc(b1-4)GlcNAc
# How it was run: as §1
# Fuc(a1-3)GlcNAc = molecular target: Fuc(a1-3)GlcNAc
# How it was run: as §1
# [9] = molecular target: Fuc(a1-3)[Gal3S(b1-4)]GlcNAc
# How it was run: as §1
# Fuc(a1-4)GlcNAc = molecular target: Fuc(a1-4)GlcNAc
# How it was run: as §1
# Gal(a1-3)Gal(b1-3)GlcNAc = molecular target: Gal(a1-3)Gal(b1-3)GlcNAc
# How it was run: as §1
# [10] = molecular target: Gal(a1-3)Gal(b1-4)[Fuc(a1-3)]GlcNAc(b1-2)Man(a1-3)[Gal(a1-3)Gal(b1-4)[Fuc(a1-3)]GlcNAc(b1-2)Man(a1-6)]Man(b1-4)GlcNAc(b1-4)GlcNAc
# How it was run: as §1
# [11] = molecular target: Gal(a1-3)[Gal(a1-4)]Gal(b1-4)GlcNAc
# How it was run: as §1
# Gal(a1-4)GlcNAc = molecular target: Gal(a1-4)GlcNAc
# How it was run: as §1
# Gal(b1-3)GalNAc = molecular target: Gal(b1-3)GalNAc
# How it was run: as §1
# Gal(b1-4)Glc = molecular target: Gal(b1-4)Glc
# How it was run: as §1
# [12] = molecular target: Gal(b1-4)GlcNAc(b1-2)[Gal(b1-4)GlcNAc(b1-6)]Man(a1-6)[Gal(b1-4)GlcNAc(b1-2)Man(a1-3)]Man(b1-4)GlcNAc(b1-4)GlcNAc
# How it was run: as §1
# [13] = molecular target: Gal(b1-4)GlcNAc(b1-3)Gal(b1-4)Glc
# How it was run: as §1
# [14] = molecular target: Gal(b1-4)GlcNAc(b1-3)GalNAc
# How it was run: as §1
# [15] = molecular target: Gal(b1-4)GlcNAc(b1-3)[Gal(b1-4)GlcNAc(b1-6)]GalNAc
# How it was run: as §1
# Gal3S(b1-3)GalNAc = molecular target: Gal3S(b1-3)GalNAc
# How it was run: as §1
# [16] = molecular target: Gal3S(b1-4)[Fuc(a1-3)]Glc
# How it was run: as §1
# Gal3S6S(b1-4)GlcNAc6S = molecular target: Gal3S6S(b1-4)GlcNAc6S
# How it was run: as §1
# Gal6S(b1-3)GlcNAc6S = molecular target: Gal6S(b1-3)GlcNAc6S
# How it was run: as §1
# GalNAc(a1-3)Gal = molecular target: GalNAc(a1-3)Gal
# How it was run: as §1
# [17] = molecular target: GalNAc(a1-3)GalNAc(a1-3)Gal(a1-4)Gal(b1-4)GlcNAc
# How it was run: as §1
# [18] = molecular target: GalNAc(a1-3)GalNAc(b1-3)Gal(a1-4)Gal(b1-4)GlcNAc
# How it was run: as §1
# GlcA(b1-3)GlcNAc = molecular target: GlcA(b1-3)GlcNAc
# How it was run: as §1
# [19] = molecular target: GlcNAc(a1-4)Gal(b1-3)GlcNAc
# How it was run: as §1
# [20] = molecular target: GlcNAc(a1-4)Gal(b1-4)GalNAc
# How it was run: as §1
# Kdn(a2-3)Gal(b1-4)GlcNAc = molecular target: Kdn(a2-3)Gal(b1-4)GlcNAc
# How it was run: as §1
# [21] = molecular target: Man(a1-2)Man(a1-6)[Man(a1-3)]Man(a1-6)[Man(a1-2)Man(a1-2)Man(a1-3)]Man(b1-4)GlcNAc(b1-4)GlcNAc
# How it was run: as §1
# [22] = molecular target: Neu5Ac(a2-3)Gal(b1-3)GalNAc
# How it was run: as §1
# [23] = molecular target: Neu5Ac(a2-3)Gal(b1-3)GalNAc(b1-4)[Neu5Ac(a2-8)Neu5Ac(a2-3)]Gal(b1-4)Glc
# How it was run: as §1
# [24] = molecular target: Neu5Ac(a2-6)Gal(b1-3)GlcNAc(b1-3)[Gal(b1-4)GlcNAc(b1-6)]Gal(b1-4)Glc
# How it was run: as §1
# Neu5Ac(a2-6)GalNAc = molecular target: Neu5Ac(a2-6)GalNAc
# How it was run: as §1
# [25] = molecular target: Neu5Ac(b2-6)Gal(b1-4)GlcNAc
# How it was run: as §1
binder,measurement,setting,value
B1,glycan array binding signal (z-score),[1],-0.22
same,glycan array binding signal (z-score),Fuc(a1-2)Gal(b1-4)Glc6S,3.64
same,glycan array binding signal (z-score),Fuc(a1-2)Gal(b1-4)GlcNAc,2.94
same,glycan array binding signal (z-score),[2],3.17
same,glycan array binding signal (z-score),[3],4.58
same,glycan array binding signal (z-score),[4],3.88
same,glycan array binding signal (z-score),[5],4.31
same,glycan array binding signal (z-score),Fuc(a1-2)Gal6S(b1-4)Glc,3.41
same,glycan array binding signal (z-score),[6],-0.359
same,glycan array binding signal (z-score),[7],1.73
same,glycan array binding signal (z-score),[8],-0.374
same,glycan array binding signal (z-score),Fuc(a1-3)GlcNAc,3.8
same,glycan array binding signal (z-score),[9],0.994
same,glycan array binding signal (z-score),Fuc(a1-4)GlcNAc,3.56
same,glycan array binding signal (z-score),Gal(a1-3)Gal(b1-3)GlcNAc,-0.384
same,glycan array binding signal (z-score),[10],-0.087
same,glycan array binding signal (z-score),[11],-0.382
same,glycan array binding signal (z-score),Gal(a1-4)GlcNAc,-0.385
same,glycan array binding signal (z-score),Gal(b1-3)GalNAc,-0.383
same,glycan array binding signal (z-score),Gal(b1-4)Glc,-0.383
same,glycan array binding signal (z-score),[12],-0.356
same,glycan array binding signal (z-score),[13],-0.386
same,glycan array binding signal (z-score),[14],-0.386
same,glycan array binding signal (z-score),[15],-0.382
same,glycan array binding signal (z-score),Gal3S(b1-3)GalNAc,-0.387
same,glycan array binding signal (z-score),[16],0.328
same,glycan array binding signal (z-score),Gal3S6S(b1-4)GlcNAc6S,-0.381
same,glycan array binding signal (z-score),Gal6S(b1-3)GlcNAc6S,-0.385
same,glycan array binding signal (z-score),GalNAc(a1-3)Gal,-0.386
same,glycan array binding signal (z-score),[17],-0.4
same,glycan array binding signal (z-score),[18],-0.377
same,glycan array binding signal (z-score),GlcA(b1-3)GlcNAc,-0.361
same,glycan array binding signal (z-score),[19],-0.377
same,glycan array binding signal (z-score),[20],-0.384
same,glycan array binding signal (z-score),Kdn(a2-3)Gal(b1-4)GlcNAc,-0.381
same,glycan array binding signal (z-score),[21],-0.376
same,glycan array binding signal (z-score),[22],-0.385
same,glycan array binding signal (z-score),[23],-0.382
same,glycan array binding signal (z-score),[24],-0.383
same,glycan array binding signal (z-score),Neu5Ac(a2-6)GalNAc,-0.383
same,glycan array binding signal (z-score),[25],-0.388

# — the supplement of paper PMC8728848
